Columns and labels:
[1] = target: T1, Inhibitor of nuclear factor kappa-B kinase subunit epsilon (Homo sapiens) (UniProt Q14164); details: at 1 µM;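 also: reported values are averaged percent inhibition figures against human IKKε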
T1 sequence (whole entry): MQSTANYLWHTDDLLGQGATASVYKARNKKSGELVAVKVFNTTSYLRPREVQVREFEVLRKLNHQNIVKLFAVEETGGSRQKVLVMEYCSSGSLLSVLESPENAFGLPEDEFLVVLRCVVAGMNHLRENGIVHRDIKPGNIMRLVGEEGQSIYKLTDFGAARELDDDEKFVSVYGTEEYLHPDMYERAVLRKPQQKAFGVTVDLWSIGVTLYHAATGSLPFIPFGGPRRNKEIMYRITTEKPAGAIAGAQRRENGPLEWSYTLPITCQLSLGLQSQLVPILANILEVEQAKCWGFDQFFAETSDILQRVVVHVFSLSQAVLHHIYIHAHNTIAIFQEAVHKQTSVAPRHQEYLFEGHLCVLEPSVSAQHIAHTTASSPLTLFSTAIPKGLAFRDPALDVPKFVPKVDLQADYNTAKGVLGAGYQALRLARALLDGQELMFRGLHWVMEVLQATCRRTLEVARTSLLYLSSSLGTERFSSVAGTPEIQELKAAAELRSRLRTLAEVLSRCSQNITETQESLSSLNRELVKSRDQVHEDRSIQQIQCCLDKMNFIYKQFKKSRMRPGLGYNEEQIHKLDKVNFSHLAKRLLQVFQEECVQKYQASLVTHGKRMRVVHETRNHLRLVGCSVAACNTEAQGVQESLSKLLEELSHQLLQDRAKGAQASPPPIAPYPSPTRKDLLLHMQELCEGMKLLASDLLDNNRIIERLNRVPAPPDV

[2] = target: T2, Serine/threonine-protein kinase Nek1 (Homo sapiens) (UniProt Q96PY6); details: at 0.1 µM
T2 sequence (whole entry): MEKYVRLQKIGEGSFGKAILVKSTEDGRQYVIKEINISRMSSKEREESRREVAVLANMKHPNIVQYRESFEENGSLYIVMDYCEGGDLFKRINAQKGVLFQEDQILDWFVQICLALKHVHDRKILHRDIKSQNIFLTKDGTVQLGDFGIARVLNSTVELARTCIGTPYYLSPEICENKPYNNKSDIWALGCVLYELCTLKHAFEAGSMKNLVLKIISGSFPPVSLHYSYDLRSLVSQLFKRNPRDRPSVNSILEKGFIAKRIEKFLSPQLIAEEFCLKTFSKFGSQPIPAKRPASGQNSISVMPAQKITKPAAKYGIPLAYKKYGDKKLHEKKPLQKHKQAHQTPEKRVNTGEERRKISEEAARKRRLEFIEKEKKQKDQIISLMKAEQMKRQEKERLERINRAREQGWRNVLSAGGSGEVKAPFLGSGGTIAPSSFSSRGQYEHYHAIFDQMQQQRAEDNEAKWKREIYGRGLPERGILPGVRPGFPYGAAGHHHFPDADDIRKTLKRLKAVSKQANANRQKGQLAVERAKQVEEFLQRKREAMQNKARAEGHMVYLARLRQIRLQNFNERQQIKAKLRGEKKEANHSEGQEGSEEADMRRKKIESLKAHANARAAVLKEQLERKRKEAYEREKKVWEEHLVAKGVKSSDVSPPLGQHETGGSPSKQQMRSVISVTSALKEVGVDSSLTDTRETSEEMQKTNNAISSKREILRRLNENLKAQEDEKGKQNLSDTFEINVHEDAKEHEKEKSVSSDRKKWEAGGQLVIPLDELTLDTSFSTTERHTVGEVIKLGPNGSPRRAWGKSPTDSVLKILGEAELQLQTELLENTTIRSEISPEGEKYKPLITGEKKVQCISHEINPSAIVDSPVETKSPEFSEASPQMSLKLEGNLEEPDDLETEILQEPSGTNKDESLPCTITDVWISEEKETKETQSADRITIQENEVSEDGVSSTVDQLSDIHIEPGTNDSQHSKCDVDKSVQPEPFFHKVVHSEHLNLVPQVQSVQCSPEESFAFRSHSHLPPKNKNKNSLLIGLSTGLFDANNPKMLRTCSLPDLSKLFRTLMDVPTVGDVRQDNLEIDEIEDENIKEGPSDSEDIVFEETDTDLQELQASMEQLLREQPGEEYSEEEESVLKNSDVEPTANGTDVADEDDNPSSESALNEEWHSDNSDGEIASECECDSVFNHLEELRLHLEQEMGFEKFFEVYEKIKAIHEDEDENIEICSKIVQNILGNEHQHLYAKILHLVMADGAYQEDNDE

[3] = target: T2, Serine/threonine-protein kinase Nek1 (Homo sapiens); details: at 1 µM
[4] = target: T3, Serine/threonine-protein kinase Nek2 (Homo sapiens) (UniProt P51955); details: at 0.1 µM
T3 sequence (whole entry): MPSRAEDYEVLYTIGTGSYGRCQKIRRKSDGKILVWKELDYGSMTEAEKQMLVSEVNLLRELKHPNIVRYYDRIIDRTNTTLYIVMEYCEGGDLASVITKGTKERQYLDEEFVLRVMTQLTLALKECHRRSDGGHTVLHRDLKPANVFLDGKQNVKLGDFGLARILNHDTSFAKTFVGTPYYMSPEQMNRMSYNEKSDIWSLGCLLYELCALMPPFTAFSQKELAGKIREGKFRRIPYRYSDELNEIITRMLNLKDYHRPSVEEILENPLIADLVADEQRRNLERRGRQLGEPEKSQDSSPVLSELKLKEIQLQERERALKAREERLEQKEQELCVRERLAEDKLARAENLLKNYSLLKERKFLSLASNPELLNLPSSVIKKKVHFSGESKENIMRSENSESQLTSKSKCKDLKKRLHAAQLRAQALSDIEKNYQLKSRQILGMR

[5] = target: T3, Serine/threonine-protein kinase Nek2 (Homo sapiens); details: at 1 µM
[6] = target: Serine/threonine-protein kinase Nek6 (Homo sapiens) (UniProt Q9HC98); details: at 0.1 µM
Chain of Serine/threonine-protein kinase Nek6 (Homo sapiens) (Q9HC98 whole entry): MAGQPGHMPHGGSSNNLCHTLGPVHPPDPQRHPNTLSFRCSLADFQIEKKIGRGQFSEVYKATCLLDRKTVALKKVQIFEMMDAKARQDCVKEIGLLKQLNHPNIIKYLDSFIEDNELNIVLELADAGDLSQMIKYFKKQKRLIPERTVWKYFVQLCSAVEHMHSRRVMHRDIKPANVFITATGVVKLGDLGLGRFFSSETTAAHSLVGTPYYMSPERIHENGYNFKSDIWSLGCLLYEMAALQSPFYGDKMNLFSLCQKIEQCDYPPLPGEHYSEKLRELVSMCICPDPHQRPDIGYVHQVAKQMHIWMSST

[7] = target: Serine/threonine-protein kinase Nek6 (Homo sapiens) (UniProt Q9HC98); details: at 1 µM
[8] = target: Serine/threonine-protein kinase Nek7 (Homo sapiens) (UniProt Q8TDX7); details: at 0.1 µM
Chain of Serine/threonine-protein kinase Nek7 (Homo sapiens) (Q8TDX7 whole entry, looked up): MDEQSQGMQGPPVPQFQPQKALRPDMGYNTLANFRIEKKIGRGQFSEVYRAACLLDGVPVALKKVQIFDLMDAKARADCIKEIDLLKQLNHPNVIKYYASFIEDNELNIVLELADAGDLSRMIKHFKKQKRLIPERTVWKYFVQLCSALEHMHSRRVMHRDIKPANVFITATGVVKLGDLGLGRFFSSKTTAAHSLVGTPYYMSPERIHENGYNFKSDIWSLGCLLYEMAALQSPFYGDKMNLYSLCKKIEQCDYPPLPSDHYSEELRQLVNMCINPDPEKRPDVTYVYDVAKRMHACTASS

[9] = target: Serine/threonine-protein kinase Nek7 (Homo sapiens) (UniProt Q8TDX7); details: at 1 µM
[10] = target: T4, Serine/threonine-protein kinase Nek9 (Homo sapiens) (UniProt Q8TD19); details: at 0.1 µM;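 also: reported value is the mean percent inhibition of NEK9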
T4 sequence (whole entry): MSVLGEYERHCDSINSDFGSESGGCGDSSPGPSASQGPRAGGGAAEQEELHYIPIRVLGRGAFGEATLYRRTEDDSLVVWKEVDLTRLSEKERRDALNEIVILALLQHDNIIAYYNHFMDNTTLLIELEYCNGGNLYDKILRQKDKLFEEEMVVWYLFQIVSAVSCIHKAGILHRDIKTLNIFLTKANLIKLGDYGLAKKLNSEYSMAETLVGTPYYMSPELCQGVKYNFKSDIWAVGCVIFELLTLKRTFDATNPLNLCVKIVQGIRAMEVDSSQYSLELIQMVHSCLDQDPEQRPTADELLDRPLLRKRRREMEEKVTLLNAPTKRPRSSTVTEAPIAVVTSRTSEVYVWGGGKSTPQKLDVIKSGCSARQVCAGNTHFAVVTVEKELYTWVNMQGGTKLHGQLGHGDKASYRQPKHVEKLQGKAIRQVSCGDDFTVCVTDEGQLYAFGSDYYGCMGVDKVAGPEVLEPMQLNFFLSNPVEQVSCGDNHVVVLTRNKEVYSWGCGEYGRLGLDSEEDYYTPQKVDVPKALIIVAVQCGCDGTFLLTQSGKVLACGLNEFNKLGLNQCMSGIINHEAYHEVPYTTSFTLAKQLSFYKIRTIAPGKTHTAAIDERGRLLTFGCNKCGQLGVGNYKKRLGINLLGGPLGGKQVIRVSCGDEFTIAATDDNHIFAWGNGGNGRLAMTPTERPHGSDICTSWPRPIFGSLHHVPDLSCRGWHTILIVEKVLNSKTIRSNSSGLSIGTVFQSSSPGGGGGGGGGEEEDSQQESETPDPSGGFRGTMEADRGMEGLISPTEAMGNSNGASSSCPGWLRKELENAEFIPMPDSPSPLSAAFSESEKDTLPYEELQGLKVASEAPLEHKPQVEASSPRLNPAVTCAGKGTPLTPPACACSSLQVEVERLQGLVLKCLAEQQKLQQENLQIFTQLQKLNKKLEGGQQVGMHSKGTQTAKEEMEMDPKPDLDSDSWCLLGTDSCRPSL

O=C1NC(=O)C(c2ccc(Cl)cc2)=C1Nc1ccc(Cl)c(C(=O)O)c1
inhibition [1]: -2.57%
inhibition [2]: -0.84%
inhibition [3]: -2.3%
inhibition [4]: -1.89%
inhibition [5]: -2.45%
inhibition [6]: 0.26%
inhibition [7]: 2.37%
inhibition [8]: -1.15%
inhibition [9]: -3.67%
inhibition [10]: -5.68%
